The text below walks through data of PubChem BioAssay (NCI).

Each structure is given as a SMILES string. About 83,000 compounds went through this panel and 20% of them were active in at least one assay; those are over-represented in the sample as a whole.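 Negative percent growth values reflect cell death: -40 means 40% of the cells present at the start died, and -100 means all died.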 Unmarked numbers belong to inactive results. Active and inactive are the calls of the source. How the source made its calls: active means growth percent below 10; inactive means the rest.

The test relates to HL-60(TB) leukemia. Nature of the test: NCI-60 one-dose screen, 48 h (100 = growth as untreated, 0 = no growth, -100 = all killed). The settings on record: 10 µM unless noted.
For the compound `CCNCCCCNCCCCNCCCCNCCCCNCC`, the growth is 127%. In the case of `C(=C(\C1=NCCN1)n1ccc2ccccc21)/c1ccccc1` it was 96.8%; in that of `O=C(/C=C/c1ccco1)c1ccccc1O`, 92.5%; in that of `Cc1[nH]n(-c2cccc(Cl)c2)c(=O)c1/C=C1\C=Nc2ccc(Br)cc21`, 38.5%. In the case of `COc1ccc(N2C(=O)CC(c3cc(OC)c(OC)c(OC)c3)C3C2=NC(=O)N3C)cc1` (stereo not given), the growth is 107%. In the case of `COc1ccccc1/C=C1\Oc2cc(OCCN3CCC(Cc4ccccc4)CC3)ccc2C1=O` it was 97.1%; in that of `Cc1ccc(CNc2c3ccccc3nc3ccccc23)cc1`, 25.5%. In the case of `CC(C)=NNC(N)=S` it was 84.7%; in that of `O=C1Nc2c(ccc(Cl)c2Cl)/C1=C/c1ccc(O)cc1`, 76.9%; in that of `O=c1c2cc(F)cc(Cl)c2sc2c(NCCCNCCO)nc3ccccc3c12`, 77.1%. In the case of `O=C(Nc1ccc(Cl)cc1F)c1cc(F)ccc1O` it was -43.8% (active); in that of `O=S(=O)(Nc1ccc(Cl)c(Cl)c1)c1ccc(-c2cnc(C3CC3)o2)cc1`, 18.6%; in that of `CCCCCCCCOC(=O)CC[C@@H](C)[C@H]1CC[C@H]2[C@@H]3[C@H](OC(=O)CCN)C[C@@H]4C[C@H](OC(=O)CCN)CC[C@]4(C)[C@H]3C[C@H](OC(=O)CCN)[C@]12C`, 43.7%. Consider `[Ag].[Ag].[NH-]S(=O)(=O)c1ccc(N=Nc2cc(N=Nc3ccc(S([NH-])(=O)=O)cc3)c3c(NC(=O)C(Cl)Cl)cccc3c2OC(=O)C(Cl)Cl)cc1.[c-]1nccs1.[c-]1nccs1`, for which the growth is 44.2%. In the case of `COc1ccccc1[C@H]1c2[nH]c3ccccc3c2C[C@H]2C(=O)N(CCCCCCC(=O)NO)CC(=O)N12` it was 1.91% (active). As to `CCCCOC(=O)c1ccc(NC(=O)CCl)cc1`, the growth was 25.3%.

As to `c1csc(-c2cc(-c3cc(-c4cccs4)[nH]n3)n[nH]2)c1`, the growth is 87.1%.

On to `CNC(=O)c1c(I)c(NC(C)=O)c(I)c(C(=O)O)c1I`, for which the growth is 122%. Then `S=C1SCN(Cc2ccccc2)CN1Cc1ccccc1`, with 16.5%; and `O=C(Nc1ccc2c(c1)C(=O)c1ccccc1-2)c1ccccc1`, with 101%; and `O=C1NC(=C(Cl)Cl)/C(=N\S(=O)(=O)NCc2ccccc2)N1`, with 97%. In the case of `Cc1nc2c3c(-c4ccccc4)c(-c4ccccc4)oc3ncn2n1` it was 91.4%. Then `CN(C)c1ccc(-c2nc3ncc(Br)cc3o2)cc1`, with 85.8%; and `Cc1ccccc1-c1cc(-c2ccc(Br)s2)[nH]c(=O)c1C#N`, with 82%. For the compound `O=C1C[C@H](c2ccccc2)[C@H](c2ccccc2)C1`, the growth was 88.1%.

For the compound `O=C1NC(=O)C(CSc2ccccc2)(c2ccccc2)N1` (stereo not given), the growth is 99.9%. In the case of `Cc1cc(=O)oc2cc(O)cc(O)c12` it was 109%. In the case of `O=C(NNc1cnccn1)c1nc2cc(F)ccc2n2cccc12` it was 2.46% (active). Then `COc1ccc(-c2cc(-c3nnc(SCC(=O)Nc4ccc(/C(C)=N\O)cc4)o3)c3ccccc3n2)cc1`, with 104%; and `COc1cccc(-c2cn3nc(-c4cn(C)c5ccccc45)sc3n2)c1`, with 104%; and `Cc1cc(Nc2nc(-c3ccncc3)nc3ccccc23)n[nH]1`, with 49.1%. On to `Nc1cc2nc3ccccc3sc-2cc1=O`, for which the growth is 6.95% (active). Then `Nc1c(C(=O)Nc2ccccc2F)sc2nc3c(cc12)C(=O)CCC3`, with 33.9%; and `C=CC(=O)Nc1cc2c(Nc3ccc(F)c(Cl)c3)ncnc2cc1OCCCN1CCOCC1`, with -26.7% (active); and `CC1CN(CCO)CC(C)O1` (stereo not given), with 102%. Then `CCCCCCCC(=O)SCC/C=C/[C@@H]1CC(=O)NCc2cccc(n2)CN(Cc2ccc3ccccc3c2)CC(=O)N[C@@H](C(C)C)C(=O)O1`, with 11%. As to `NC(=O)c1c(NC(=O)c2cccc(C(F)(F)F)c2)sc2c1CCC(=O)C2`, the growth is -11.6% (active). Turning to `COc1ccc(C2c3ccc4ccccc4c3Oc3nc(C)[nH]c(=O)c32)cc1` (stereo not given), the growth was 99.3%.

Turning to `COc1cc(-c2nc(-c3nc4ccc(Cl)cc4[nH]3)cc3c2[nH]c2ccccc23)cc(OC)c1OC`, the growth is 68.7%. With `N=C(N)/N=C(\CCc1nc2ccccc2[nH]1)c1nc2ccccc2[nH]1`, the growth was 118%.
